Assay outcomes (PubChem)
Most compounds without a hit are left out; they make up all but 9% or so of the library.
HTT ATP protect: cytoprotection in Huntington HTT-Q103 PC12 cell model | PC12 HTT-Q103 induced, cytoprotection, ATP luminescence, 40 h | Potency, µM (top dose mostly 56.4 µM), inactives show cytoprotection (ATP increase), hits mostly activators | actives 0.14% (n = 230,000) | AID 1471; also: % of control where 0% means no effect; nearly all actives have a fitted effect of over 45% in size
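Readout: ATPlite luminescence (ATP level). Model: stable PC12, inducible Htt exon1 Q103-GFP. Inducer: tebufenozide, 100 nM final. Compounds: dose series. No G418 in medium.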
ALDH1A1 block: inhibitors of human aldehyde dehydrogenase 1A1; P00352; Purified ALDH1A1, NADH fluorescence, propionaldehyde substrate; Potency, µM (titrated, usually from 75.3 µM), without a hit: top-dose activity, negative = inhibition, hits mostly inhibitors; actives 7.3% (n = 220,000); active = well fitted inhibition curve with a large enough effect, not every such curve was filed as active; inconclusive = small, poorly fitted or top-dose-only effect, or another doubt; inactive = no such curve, though single readings can be large or run the other way;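 also: plate controls were no enzyme wells and a reference inhibitor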
Target sequence (P00352 whole entry, looked up): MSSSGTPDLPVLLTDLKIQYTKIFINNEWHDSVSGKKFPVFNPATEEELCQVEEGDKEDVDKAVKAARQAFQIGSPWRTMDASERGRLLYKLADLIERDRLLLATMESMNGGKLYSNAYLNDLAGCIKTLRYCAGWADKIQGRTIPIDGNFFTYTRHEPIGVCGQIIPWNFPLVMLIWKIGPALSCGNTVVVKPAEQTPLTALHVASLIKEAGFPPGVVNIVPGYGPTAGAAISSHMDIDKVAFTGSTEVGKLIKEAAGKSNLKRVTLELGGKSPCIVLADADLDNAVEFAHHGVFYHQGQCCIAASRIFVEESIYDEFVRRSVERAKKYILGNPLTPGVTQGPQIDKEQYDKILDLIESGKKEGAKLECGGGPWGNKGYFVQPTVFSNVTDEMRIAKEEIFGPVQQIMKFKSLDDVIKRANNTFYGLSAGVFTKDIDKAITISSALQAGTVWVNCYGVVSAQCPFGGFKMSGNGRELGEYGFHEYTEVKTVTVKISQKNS
Luc counter: Kinase-Glo luciferase inhibition (counter-screen) | Kinase-Glo luciferase, ATP luminescence, 8 min | Q27757 | AID 1379 | Potency, µM (titrated, usually from 38.3 µM), for the others: at the highest dose activity change, negative = inhibition, most hits filed as inhibitors | actives 0.28% (n = 200,000); also: % is scaled to controls: 0 for no effect and ±100 for the full control effect; nearly all actives have a fitted effect of over 60% in size
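Inhibition of Kinase-Glo luciferase light generation was assessed at 10 uM ATP in pH 7.2 imidazole buffer, with luminescence measured after eight minutes at ambient temperature.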
HTT aggregate: reduces HttQ103-GFP aggregates in PC12 cells. actives 1.1% (n = 220,000). PC12 HttQ103-GFP aggregates, Acumen cytometry, 40 h. Potency, µM (series often up to 46.1 µM), for inactives: at the top dose activity change, negative = inhibition, usual class: inhibitors; also: % is scaled to controls: 0 for no effect and ±100 for the full control effect; nearly all actives have a fitted effect of over 60% in size
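Read-out: GFP aggregate count by laser scanning cytometer (488 nm excitation, 500-530 nm emission, 1–25 µm objects >6 SD above background). Cells: PC12, inducible HTTex1-Q103-GFP, 100 nM tebufenozide; compounds titrated.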
HPGD block: blocks human HPGD enzyme activity | AID 894 | actives 4.3% (n = 150,000) | Potency, µM, for inactives: at the top dose activity change, negative = inhibition, usual class: inhibitors | purified HPGD, NADH fluorescence kinetic, PGE2 substrate; active = well fitted inhibition curve with a large enough effect, not every such curve was filed as active; inconclusive = small, poorly fitted or top-dose-only effect, or another doubt; inactive = no such curve, though single readings can be large or run the other way; also: % is scaled to controls: 0 for no effect and ±100 for the full control effect
Target sequence (P15428 whole entry, looked up): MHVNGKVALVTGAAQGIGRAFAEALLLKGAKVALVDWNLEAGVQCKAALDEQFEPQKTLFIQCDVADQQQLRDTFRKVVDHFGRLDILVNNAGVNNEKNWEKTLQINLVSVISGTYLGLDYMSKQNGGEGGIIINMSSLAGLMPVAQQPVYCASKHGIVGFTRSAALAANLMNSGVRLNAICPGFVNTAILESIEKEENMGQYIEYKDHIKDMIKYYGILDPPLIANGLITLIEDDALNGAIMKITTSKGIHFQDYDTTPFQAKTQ
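20 nM HPGD preincubated 15 min at room temperature with compound in 50 mM Tris-HCl pH 8, 0.01% Tween 20. Started with 1 mM NAD+ and 30 uM prostaglandin E2; NADH fluorescence (360/450 nm) read 5 times over 30-s intervals, last minus first.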
Lamin A splicing: modulators of lamin A splicing; HeLa LMNA splicing GFP/RFP minigene ratio, 48 h; Potency, µM (top dose mostly 46.1 µM), for the others: at the highest dose ratio change, negative = inhibition, most hits filed as inhibitors; actives 0.01% (n = 200,000); active = well fitted inhibition curve with a large enough effect in the signal ratio, with a control signal flat, not every such curve was filed as active; inconclusive = small, poorly fitted or top-dose-only effect, or effect the other way, or a change in a side signal; the % refers to the signal ratio; also: % is scaled to controls: 0 for no effect and ±100 for the full control effect
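S3 HeLa cells stably expressing lamin A-EGFP splicing minigene plus DsRed2, 600 cells/well, 48 h compound exposure at 37C. Laser-scanning cytometry; analysed as GFP (500-530 nm)/RFP (575-640 nm) total intensity ratio; 0.5% DMSO vehicle.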
Starred values were filed as active, the others as inactive; ? = inconclusive; . = no result shown; ! = a repeat was not active; [ ] = remark or other dose. Unless noted, calls follow the shape of the dose curve; as a rule, active = well fitted curve in the direction sought with a large enough effect; inconclusive = small, poorly fitted or top-dose-only effect, or another doubt; inactive = no such curve, though single readings can be large; an effect the other way counts as inactive or inconclusive. Potency is read from the fitted curve at half-maximal effect.

SMILES	HTT ATP protect	ALDH1A1 block	Luc counter	HTT aggregate	HPGD block	Lamin A splicing
Fc1ccccc1CNC1CN2CCC1CC2 (stereo not drawn)	.	4.3%	-1.4%	.	.	7.7%[46 µM]
O=C(/C=C\c1ccc(Cl)cc1)N[C@@]12CCC(=O)[C@@H]3Oc4c(O)ccc5c4[C@@]31CCN(CC1CC1)[C@@H]2C5	5.7%	-0.3%	-2.5%	.	4.0%	.
COC(C)(C)C	-5.3%	17.8µM*	.	.	-2.5%	.
Cc1onc(-c2ccccc2Cl)c1C(=O)NCc1ccccn1	3.3%[0.074 µM]	10.7%	-1.6%	0.891µM*	-8.2%	-4.0%
C/C(=N\NC(N)=S)C12CC3CC(CC(C3)C1)C2	3.16µM*	?	18.4%	-8.8%	-3.0%	?
O=c1[nH]c(=S)n(C2CC2)c(O)c1/C=N/Nc1ccccc1	1.1%[10 µM]	3.16µM*	1.0%	9.3%	-18.1%	?
N#CC(C#N)=Cc1ccc(O)c(O)c1	37.9%	11.2µM*	-5.8%	5.0%	31.6µM*	?
OC1(c2ccc(F)cc2)CC2CCC(C1)N2Cc1nnnn1C1CCCCC1 (stereo not drawn)	13.2%[10 µM]	0.631µM*	-2.4%	-1.0%	-6.0%	-1.1%
O=c1[nH]c(=O)n(CCC2=CCCCC2)c(O)c1/C=N/Nc1cccc2ccccc12	12.0%[10 µM]	.	.	13.0%[9.22 µM]	.	.
N#CC(=Cc1ccc(O)c(O)c1)C(N)=S	.	0.794µM*	-6.6%	.	28.2µM*	?
CCN1CCN(Cc2ccc(C)cc2)CC1	-14.8%	?	2.7%	5.3%	-6.8%	-1.0%
O=CN1C[C@H]2C[C@@H](C1)c1cccc(=O)n1C2	4.9%	.	.	.	.	.
C=CCN1C(=O)/C(=C/c2cc(C)n(-c3ccccn3)c2C)C(=O)NC1=S	.	?	1.6%	-15.2%	12.6µM*	4.3%
COc1ccc(C(=O)C(Cc2ccccc2)N(C)C)cc1 (stereo not drawn)	-7.3%[0.074 µM]	28.2µM*	5.7%	-25.2%	-3.5%	-7.2%
CC(=O)[C@H]1[C@H](C#N)C[C@H]2[C@@H]3CC=C4C[C@@H](O)CC[C@]4(C)[C@H]3CC[C@@]21C	-15.9%	-0.3%	-10.9%	-2.5%	-4.9%	0.2%
c1cc(Cc2cnc[nH]2)ccn1	6.4%	1.5%	0.7%	.	-6.0%	.
CN1C[C@@H](CS(=O)(=O)N(C)C)C[C@@H]2c3cccc4c3c(cn4C)C[C@H]21	.	-4.3%	-2.5%	.	-7.2%	?
CCCCCn1c(=O)c(C(=O)Nc2ccncc2)c(O)c2ccccc21	-10.5%	?	.	?	.	?
Cc1ccccc1-n1c(O)c(C=Nc2ccc(N(C)C)cc2)c(=O)[nH]c1=O	-8.1%	-13.2%	1.5%	?	-5.5%	?
Cc1ccsc1C(=O)C1CCCN(Cc2ccccc2O)C1 (stereo not drawn)	5.5%[10 µM]	-1.8%	1.2%	-0.3%[9.22 µM]	.	?
CCN1CCN(Cc2cc(C(C)(C)C)c(O)c(C(C)(C)C)c2)CC1	-12.1%	28.2µM*	-0.7%	22.2%	3.5%	3.6%
N#CCN1CCN(c2ccc(C(F)(F)F)cc2)CC1	.	12.4%	-0.2%	2.4%	-2.6%	-2.2%
Nc1ccccc1O.O.O=C(O)[C@H]1[O][Sb][O][C@H]1C(=O)O	21.9%[10 µM]	3.16µM*	-3.9%[7.66 µM]	.	-5.6%	.
CCOC(=O)c1c(/N=C/C2C(=O)NC(=S)NC2=O)sc(C)c1C	.	20µM*	-0.8%	26.4%	.	.
O=C(O)/C=C\C(=O)Nc1ccc(Oc2ccc(Br)cc2)cc1	.	1.41µM*	-2.0%	.	.	21.6%[46 µM]
SMILES	HTT ATP protect	ALDH1A1 block	Luc counter	HTT aggregate	HPGD block	Lamin A splicing
CN(C)C(Cc1ccccc1)C(=O)c1ccc(-c2ccccc2)cc1 (stereo not drawn)	12.8%	?	-2.7%	-16.7%	-26.7%	-14.3%
CCOC(=O)c1c(/N=C/C2C(=O)NC(=S)NC2=O)sc2c1CCC2	-21.7%	17.8µM*	-1.8%	15.4%	.	-2.3%[46 µM]
CCn1c(=O)oc2cc(NC(=O)CCl)ccc21	-140.8%	1.58µM*	4.3%	-4.7%[9.22 µM]	.	?
COC(=O)C1=Nc2ccccc2/C1=C\c1c(O)n(-c2cc(OC)ccc2OC)c(=O)[nH]c1=O	.	?	-3.2%	-9.6%	14.1µM*	3.0%
CN(C)c1ccc(C=C(C#N)C#N)cc1	14.6%[1.9 µM]	28.2µM*	-1.0%	15.1%	-5.1%	-13.8%
O=C(CN1CCCCC1)c1ccccc1Cl	10.3%[10 µM]	12.6µM*	0.9%	-3.5%	-18.1%	-2.5%
O=C(CN1CCCCC1)c1cccc(Br)c1	-7.4%[10 µM]	1.41µM*	0.8%	1.2%	-2.2%	-7.9%
COc1ccc(O)c(CN2CCCC(C(=O)c3sccc3C)C2)c1 (stereo not drawn)	21.1%[10 µM]	12.6µM*	-7.7%	26.7%[9.22 µM]	.	-27.3%[46 µM]
CC(N=Cc1c(O)n(C2CC2)c(=S)[nH]c1=O)c1ccccc1 (stereo not drawn)	-7.9%[10 µM]	.	.	-6.3%[9.22 µM]	.	.
C[C@]1(C(=O)O)CCC[C@]2(C)c3cc(O)ccc3CC[C@@H]12	-8.0%[1.9 µM]	2.1%	1.4%	.	-13.4%	.
N#Cc1c(/N=C/C2C(=O)NC(=S)NC2=O)sc2c1CCCC2	.	22.4µM*	-0.7%	15.9%	.	.
Cc1cccc(NC(=O)c2cccc(NS(=O)(=O)c3ccc(Cl)cc3)c2)c1	3.6%	?	-4.2%	-1.4%	12.6µM*	?
CCc1ccc(/C=C(/C#N)C(N)=S)cc1	.	31.6µM*	3.7%	3.1%	31.6µM*	?
CCOP(=S)(OCC)SCn1c(=O)oc2cc(Cl)ccc21	.	2.5%	-0.2%	.	?	?
BrC(Br)Br	-6.6%	0.7%	.	.	-1.8%	.
CC(C)(C)OOC(C)(C)C	-2.2%	-4.1%	.	.	-6.9%	.
O=Cc1c(C(=O)O)n(Cc2ccc(Cl)cc2)c2ccccc12	-2.9%[10 µM]	12.6µM*	4.7%	18.3%	-17.0%	?
CCCCC(=O)N/N=C/c1c(O)n(C2CC2)c(=S)[nH]c1=O	.	-10.8%	-3.1%	-3.9%	-4.8%	-11.8%
CC(C)(C)c1cc(C=C(C#N)C#N)cc(C(C)(C)C)c1O	-75.8%	8.91µM*!	-4.0%	.	?	?
FC(F)(F)c1ccc2c(c1)N(CCCN1CCN(CCCl)CC1)c1ccccc1S2	-0.6%	-38.0%	-3.9%	4.5%	?	?
